Most compounds without a hit are left out; they make up all but 2.8% or so of the library.
TROY NFkB inh: TROY signaling inhibition | Q293 LMP1-TROYcd NF-kB luciferase reporter, 4 h | 360,000 compounds, 0.98% hits | inhibition, % at 10 µM | AID 1347056;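 active means compounds whose plate-normalised and pattern-corrected inhibition of the luciferase reporter signal at the single screening dose is 50% or more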
TWEAK-Fn14 inh: inhibitors of TWEAK-Fn14 interaction signaling; TWEAK-stimulated Fn14 reporter cells, luciferase luminescence, 8 h; inhibition, % at 10 µM; 360,000 compounds, 2% hits; AID 1159606; in the data active means inhibition above about 50%
PAX8 reporter: inhibitors of PAX8 transcriptional activity in RMG-I cells | 360,000 compounds, 1.2% hits | RMG-I TPO-luciferase reporter, SteadyGlo, 24 h | inhibition, % at 12.6 µM;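 active means mean replicate inhibition at least 60% with every replicate also reaching 60%; inconclusive means only one of the two criteria is met; inactive means mean below 60% and not all replicates reaching 60%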;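 further: luciferase light reporting Pax8 driven TPO promoter activity; plate controls were median of neutral control wells for no effect and mitoxantrone controls for full effect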
LGR2 antag: blocks bursicon-induced cAMP signaling via Drosophila LGR2; HEK293 LGR2, CRE-luciferase, bursicon-stimulated, 4 h; inhibition, % at 9.99 µM; 380,000 compounds, 0.35% hits; AID 720647;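 active means drop in luminescence signal, shown as inhibition above about 50% in the replicate tests, limit read from the data, passing the limit was not always enough; inconclusive means probably only some replicates passing the limit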;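 further: agonist challenge used bursicon conditioned medium at about half maximal strength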
EWS-Fli inh: blocks EWS/Fli oncoprotein-driven transcription. A673 NR0B1-luciferase reporter, viability-normalised. inhibition, % at 12.6 µM. 350,000 compounds, 0.67% hits. AID 651661;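 active means mean inhibition of at least 50% after viability correction, with every replicate also passing that limit; inconclusive means mean reaches 50% but only one of two replicates passes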;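 further: firefly luciferase signal divided by Alamar Blue viability fluorescence both relative to DMSO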
The depositor's hits bear a star; u = inconclusive; x = no result shown.

SMILES | TROY NFkB inh | TWEAK-Fn14 inh | PAX8 reporter | LGR2 antag | EWS-Fli inh
O=C(NNCc1ccccc1)c1ccccc1 | 24 | 65* | -62 | -11 | -2
C[C@H]1CN([C@@H](C)CO)C(=O)Cc2cc(NC(=O)Nc3ccc4c(c3)OCO4)ccc2O[C@@H]1CN(C)Cc1ccc(-c2ccccc2)cc1 | x | x | 78* | -8 | -1
COc1ccc(-n2c(/C=C3\C(=O)N(C)c4ccccc43)nc3ccccc3c2=O)cc1 | 29 | 44 | 7 | 29 | 5
COc1cc(C=O)ccc1OCCCOc1ccccc1C(=O)O | 84* | 102* | x | x | x
COc1ccc(CC(=O)Nc2nc(-c3ccccc3)c(C(C)=O)s2)cc1OC | 21 | 57* | 33 | 10 | 24
CS(=O)(=O)N1C[C@H](O)COC[C@@H]2O[C@@H](CC(=O)NCc3ccc(-c4ccccc4)cc3)CC[C@H]21 | x | x | -13 | 1 | -16
COc1ccc(-c2cc(-c3ccccc3)no2)cc1 | 18 | 69* | -124 | 78* | 39
CC(C)(C)c1ccc(NC(=O)N2CCN(c3ccc([N+](=O)[O-])cn3)CC2)cc1 | 28 | 59* | -48 | 6 | 8
Cc1nnc(N2CCC(C(=O)N3CCCCC3)CC2)c2nn(-c3ccc(Cl)cc3)c(C)c12 | 3 | -15 | x | x | x
C[C@@H]1CCCCO[C@@H](CN(C)S(=O)(=O)c2ccc(Cl)cc2)[C@@H](C)CN([C@H](C)CO)C(=O)c2cc(NC(=O)Nc3ccc(C(F)(F)F)cc3)ccc2O1 | x | x | -7 | 11 | -8
Cc1ccc(S(=O)(=O)Nc2ccc3c(c2)CC(=O)N([C@@H](C)CO)C[C@H](C)[C@H](CN(C)C(=O)NC2CCCCC2)O3)cc1 | x | x | 3 | -13 | 10
O=C(CCN1C(=O)/C(=C/c2ccccc2Cl)SC1=S)N1CCCC1 | -27 | 37 | 83* | 29 | -3
Cc1[nH]c2ccccc2c1C(=O)CCl | -1 | 58* | 40 | 10 | 18
C=CCn1c(C)cc(C(=O)CN2NS(=O)(=O)c3ccccc3C2=O)c1C | 69* | 40 | -55 | -95 | 45
C[C@H](CO)N1C[C@H](C)[C@@H](CN(C)CC2CCCCC2)Oc2ccc(NS(=O)(=O)c3ccc(F)cc3)cc2CC1=O | x | x | x | -12 | 5
O=C(C[C@H]1CC[C@H](NS(=O)(=O)c2ccc(F)cc2)[C@@H](CO)O1)NCc1ccc(Cl)c(Cl)c1 | x | x | 18 | -1 | -3
CC(C)NC(=O)NCC[C@@H]1CC[C@@H](NC(=O)CCN2CCCCC2)[C@@H](CO)O1 | x | x | x | 10 | x
COc1ccc(S(=O)(=O)N2CCCCN3[C@H](CO)[C@H](c4ccc(C#CC(C)C)cc4)[C@H]3C2)cc1 | x | x | 77* | 8 | 35
C[C@@H]1CCCCO[C@@H](CN(C)C(=O)c2ccccc2)[C@@H](C)CN([C@@H](C)CO)C(=O)c2cc(NC(=O)Nc3ccc4c(c3)OCO4)ccc2O1 | x | x | x | -22 | x
C[C@@H]1CN([C@@H](C)CO)S(=O)(=O)c2ccc(-c3ccc(C#N)cc3)cc2O[C@H]1CN(C)Cc1cccc(F)c1 | x | x | 57 | -2 | 15
Cn1c(=O)c2c(nc(Oc3ccc4ccccc4c3)n2C)n(C)c1=O | 26 | 51* | x | 21 | x
O=C(Nc1cccc(F)c1)N1CCCCN2[C@H](C1)[C@H](c1ccc(-c3ccncc3)cc1)[C@@H]2CO | x | x | -14 | -14 | -4
C[C@H](CO)N1C[C@H](C)[C@H](CN(C)S(=O)(=O)c2cccs2)OCCCC[C@H](C)Oc2ccc(NC(=O)NC3CCCCC3)cc2C1=O | x | x | 104* | 13 | 14
CCC(=O)Nc1ccc2c(c1)OC[C@@H](C)N(Cc1ccncc1)C[C@H](C)[C@H](OC)CN(C)C2=O | x | x | 8 | -13 | -4
COCCSc1nnc(NC(=O)c2ccc([N+](=O)[O-])cc2)s1 | -22 | -4 | -22 | -6 | -11
SMILES | TROY NFkB inh | TWEAK-Fn14 inh | PAX8 reporter | LGR2 antag | EWS-Fli inh
CN(C)C(=O)c1ccc(-c2ccc3c(c2)[C@H]2[C@H](CCN2C(=O)c2ccccn2)[C@H](CO)N3C)cc1 | x | x | -1 | -12 | -13
Fc1nc(F)c(F)c(NCCCNc2c(F)c(F)nc(F)c2F)c1F | 50* | 10 | 23 | 9 | -3
CCCCNc1ncnc2c1cnn2-c1ccc(Cl)cc1 | -36 | 38 | -133 | -23 | 20
CC1(c2nnnn2-c2ccc3c(c2)OCCO3)CCC(=O)N1CCc1ccccc1F (stereo unspecified) | 37 | 68* | -23 | 13 | 4
CCOC(=O)c1c(C)n(-c2ccc(F)cc2)c2ccc(O)cc12 | 0 | 23 | x | -3 | x
O=C(NC(NC(=S)Nc1c(Cl)cc(Cl)cc1Cl)C(Cl)(Cl)Cl)OCc1ccccc1 (stereo unspecified) | 37 | 38 | 18 | 31 | -2
Cc1ccc(N/C(N)=N/c2nc(CSc3nnc(C)s3)cc(=O)[nH]2)c(C)c1 | 24 | 5 | 32 | 12 | 69*
O=C(Nc1ccc(C(F)(F)F)cc1)Nc1ccc2c(c1)[C@H]1C[C@H](CC(=O)N3CCc4ccccc4C3)O[C@H](CO)[C@H]1O2 | x | x | 82* | 21 | 15
CO[C@H]1CN(C)C(=O)c2cc(NC(=O)c3ccccc3F)ccc2OC[C@@H](C)N(CC2CC2)C[C@H]1C | x | x | -9 | 11 | 2
CCNC(=O)C[C@@H]1CC[C@@H](NS(=O)(=O)c2ccc(C)cc2)[C@H](CO)O1 | x | x | -2 | 5 | -15
COc1ccccc1NC(=O)N1CCCCN2[C@H](C1)[C@H](c1ccc(-c3cccc(C)c3)cc1)[C@@H]2CO | x | x | 35 | 8 | 30
C[C@H]1CCCCO[C@@H](CN(C)C(=O)Nc2ccc(C(F)(F)F)cc2)[C@@H](C)CN([C@@H](C)CO)C(=O)c2cc(NC(=O)Nc3ccc(C(F)(F)F)cc3)ccc2O1 | x | x | 22 | 7 | -4
CC(C)=CCc1c(O)ccc2c1OC(c1ccc(O)c(O)c1)CC2=O (stereo unspecified) | 42 | 75* | x | -21 | 46
Oc1c(C=Nc2ccccc2)sc2ccccc12 | 37 | 67* | -4 | u | -87
NC(=O)CC(NC(=O)c1ccccc1)c1ccc(N2CCC(Cc3ccccc3)CC2)c([N+](=O)[O-])c1 (stereo unspecified) | 55* | 43 | 12 | -11 | 22
Cc1ccc(C)c(N2CCN(c3ncccc3[N+](=O)[O-])CC2)c1 | 47 | 31 | 62* | 32 | 0
Cc1cccc(C(=O)Oc2ccc(/C=N/NC(=O)Cc3ccc([N+](=O)[O-])cc3)cc2)c1 | -12 | -13 | 29 | 5 | x
CC1=CC(C)(C)N(S(=O)(=O)c2ccc(C)cc2)c2cc(C)ccc21 | 33 | 21 | x | x | x

High-throughput results: PubChem BioAssay, several laboratories
